Assay [1] is described as follows: NCI Yeast Anticancer Drug Screen. Data for the rad50 strain (AID 155).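 Further: 0% = growth of vehicle-only cultures of the same strain.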 The following applies: S. cerevisiae rad50 strain growth inhibition, hits give high values. The gist of the method:
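Readout: growth inhibition relative to vehicle-treated cultures. Compound exposure was carried out in a genetically defined yeast strain deficient in DNA damage repair.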

Assay [2] can be described thus: NCI Yeast Anticancer Drug Screen. Data for the mec2-1 strain (AID 157). The following applies: S. cerevisiae mec2-1 strain, hits give high values. The procedure, abridged: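 Vehicle-treated cultures served as reference for growth inhibition of compound-exposed mec2-1 yeast.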
A short description of assay [3]: NCI Yeast Anticancer Drug Screen. Data for the sgs1 mgt1 strain (AID 161).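 Further: 0% = growth of cultures given vehicle only.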 To be noted: S. cerevisiae sgs1 mgt1 strain, hits give high values. The gist of the method:
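Genetically altered yeast, compound exposure, growth inhibition relative to vehicle.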

Assay [4] in a line: NCI Yeast Anticancer Drug Screen. Data for the cln2 rad14 strain (AID 165).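 Further: 0% = growth equal to vehicle treated cultures.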 The following applies: S. cerevisiae cln2 rad14 strain, hits give high values. The gist of the method: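 Each compound was tested on cln2 rad14 yeast. Inhibition of growth was calculated against vehicle-exposed controls.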
Assay [5] is described as follows: NCI Yeast Anticancer Drug Screen. Data for the bub3 strain (AID 167). To be noted: S. cerevisiae bub3 mutant strain, hits give high values. The procedure, abridged: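 Readout: yeast growth inhibition, expressed relative to vehicle-only wells. The test organism is a mutant strain from a panel with lesions in DNA repair or checkpoint genes.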
Assay [6] can be described thus: NCI Yeast Anticancer Drug Screen. Data for the mlh1 rad18 strain (AID 175). The following applies: S. cerevisiae mlh1 rad18 strain growth inhibition, hits give high values. The gist of the method: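 Vehicle-treated cultures served as the reference for growth inhibition in a yeast strain carrying DNA damage repair alterations exposed to each compound.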
Where [7] appears, read: at 5.0 µM (retest, dose inferred, filed as 0.5).
The mark [8] stands for this setting: at 50.0 µM (retest, dose inferred, filed as 5.0).

Structures are written as SMILES. Compounds without any hit were thinned out: in the full panel of roughly 79,000, 15% have a hit. Unmarked numbers belong to inactive results. Activity calls are given as the source filed them. No stated cut-off is given here; in the data, active means growth inhibition above about 70%; inactive means the rest.

Turning to `CC(C)CNc1cc(Cl)nc(N)n1`, the growth inhibition in assay [1] (setting [7]) is -1%; in assay [1] (setting [8]), 0%; in assay [1] (at 50.0 µM), 88% (active); in assay [2] (setting [7]), 4%; in assay [2] (setting [8]) it was 1%; in assay [2] (at 50.0 µM) it was 92.3% (active). Besides, the growth inhibition in assay [3] (setting [7]) is 2%; in assay [3] (setting [8]), -3%; in assay [3] (at 50.0 µM), 89.9% (active); in assay [4] (setting [7]) it was -2%; in assay [4] (setting [8]), -6%; in assay [4] (at 50.0 µM) it was 91.3% (active). Moreover, the growth inhibition in assay [5] (setting [7]) was 1%; in assay [5] (setting [8]) it was -2%; in assay [5] (at 50.0 µM) it was 59%; in assay [6] (setting [7]), -4%; in assay [6] (setting [8]) it was -5%; in assay [6] (at 50.0 µM), 95.5% (active).
As for `O=C1OC2(Cc3ccccc31)c1ccccc1-c1ccccc12`, the growth inhibition in assay [1] (setting [7]) was -5%; in assay [1] (setting [8]) it was -1%; in assay [1] (at 50.0 µM), 20.8%; in assay [2] (setting [7]), -4%; in assay [2] (setting [8]), -11%; in assay [2] (at 50.0 µM), 25.9%. The growth inhibition in assay [3] (setting [7]) is -6%; in assay [3] (setting [8]) it was 38%; in assay [3] (at 50.0 µM) it was 41%; in assay [4] (setting [7]) it was -5%; in assay [4] (setting [8]) it was -15%; in assay [4] (at 50.0 µM), 17.6%. Further, the growth inhibition is -10% in assay [5] (setting [7]); -7% in assay [5] (setting [8]); 9.45% in assay [5] (at 50.0 µM); -19% in assay [6] (setting [7]); -9% in assay [6] (setting [8]); 27.8% in assay [6] (at 50.0 µM).
With `CC(C)=Cc1cc2c(cc1O)CCC1C2CC[C@@]2(C)C1CC[C@@H]2O` (some centres not stated), the growth inhibition is 14% in assay [1] (setting [7]); 16% in assay [1] (setting [8]); 41.2% in assay [1] (at 50.0 µM); -5% in assay [2] (setting [7]); 24% in assay [2] (setting [8]); 60.1% in assay [2] (at 50.0 µM). Further, the growth inhibition was -14% in assay [3] (setting [7]); 8% in assay [3] (setting [8]); 71% (active) in assay [3] (at 50.0 µM); 7% in assay [4] (setting [7]); 29% in assay [4] (setting [8]); 78.6% (active) in assay [4] (at 50.0 µM). The growth inhibition was -29% in assay [5] (setting [7]); 22% in assay [5] (setting [8]); 45.8% in assay [5] (at 50.0 µM); -1% in assay [6] (setting [7]); 23% in assay [6] (setting [8]); 54.2% in assay [6] (at 50.0 µM).
Consider `CCCCCCCC/C=C\CCCCCCCCN1CCOCC1`, for which the growth inhibition is -2% in assay [1] (setting [7]); -2% in assay [1] (setting [8]); 99.2% (active) in assay [1] (at 50.0 µM); 0% in assay [2] (setting [7]); -2% in assay [2] (setting [8]); 99.3% (active) in assay [2] (at 50.0 µM). The growth inhibition in assay [3] (setting [7]) was -4%; in assay [3] (setting [8]), 5%; in assay [3] (at 50.0 µM) it was 99.2% (active); in assay [4] (setting [7]) it was 11%; in assay [4] (setting [8]), 3%; in assay [4] (at 50.0 µM), 97.5% (active). Moreover, the growth inhibition in assay [5] (setting [7]) is 15%; in assay [5] (setting [8]), 19%; in assay [5] (at 50.0 µM) it was 99.1% (active); in assay [6] (setting [7]) it was -3%; in assay [6] (setting [8]) it was 1%; in assay [6] (at 50.0 µM), 99.2% (active).
For the compound `O=C(NCCN1CCN2Cc3[nH]c4ccccc4c3CC2C1)c1ccc(Cl)cc1` (configuration not stated), the growth inhibition in assay [1] (setting [7]) was 9%; in assay [1] (setting [8]), 50%; in assay [1] (at 50.0 µM), 51.6%; in assay [2] (setting [7]), 10%; in assay [2] (setting [8]) it was 40%; in assay [2] (at 50.0 µM) it was 46.8%. Besides, the growth inhibition in assay [3] (setting [7]) was 1%; in assay [3] (setting [8]), 50%; in assay [3] (at 50.0 µM), 61%; in assay [4] (setting [7]) it was 27%; in assay [4] (setting [8]) it was 72% (active); in assay [4] (at 50.0 µM), 55.6%. Also, the growth inhibition in assay [5] (setting [7]) was 26%; in assay [5] (setting [8]) it was 53%; in assay [5] (at 50.0 µM) it was 50.5%; in assay [6] (setting [7]), 8%; in assay [6] (setting [8]), 60%; in assay [6] (at 50.0 µM) it was 53.5%.
As to `O=C(O)CCCCC1CCCCC1.[Cu+2]`, the growth inhibition in assay [1] (setting [7]) was 31%; in assay [1] (setting [8]), 94% (active); in assay [1] (at 50.0 µM), 14.7%; in assay [2] (setting [7]), 23%; in assay [2] (setting [8]), 90% (active); in assay [2] (at 50.0 µM) it was -3.1%. In addition, the growth inhibition was 13% in assay [3] (setting [7]); 93% (active) in assay [3] (setting [8]); 36% in assay [3] (at 50.0 µM); 8% in assay [4] (setting [7]); 30% in assay [4] (setting [8]); 0.9% in assay [4] (at 50.0 µM). Further, the growth inhibition was 17% in assay [5] (setting [7]); 91% (active) in assay [5] (setting [8]); 6.2% in assay [5] (at 50.0 µM); 19% in assay [6] (setting [7]); 94% (active) in assay [6] (setting [8]); 1.85% in assay [6] (at 50.0 µM).
With `CCOC(=O)c1c(C)[nH]c(C(c2ccccc2)c2[nH]c(C)c(C(=O)OCC)c2C)c1C`, the growth inhibition is -2% in assay [1] (setting [7]); 65% in assay [1] (setting [8]); 44% in assay [1] (at 50.0 µM); -4% in assay [2] (setting [7]); 64% in assay [2] (setting [8]); 43.4% in assay [2] (at 50.0 µM). The growth inhibition in assay [3] (setting [7]) was 7%; in assay [3] (setting [8]), 69%; in assay [3] (at 50.0 µM) it was 66.5%; in assay [4] (setting [7]) it was 0%; in assay [4] (setting [8]), 86% (active); in assay [4] (at 50.0 µM), 75.2% (active). Further, the growth inhibition is -5% in assay [5] (setting [7]); 80% (active) in assay [5] (setting [8]); 46.2% in assay [5] (at 50.0 µM); 5% in assay [6] (setting [7]); 74% (active) in assay [6] (setting [8]); 48.8% in assay [6] (at 50.0 µM).
As for `Nc1nnc(-c2cc([N+](=O)[O-])cc([N+](=O)[O-])c2)o1`, the growth inhibition in assay [1] (setting [7]) is -16%; in assay [1] (setting [8]), -2%; in assay [1] (at 50.0 µM), 22.8%; in assay [2] (setting [7]) it was -4%; in assay [2] (setting [8]), -5%; in assay [2] (at 50.0 µM) it was 14.6%. Besides, the growth inhibition was -1% in assay [3] (setting [7]); 14% in assay [3] (setting [8]); 15.1% in assay [3] (at 50.0 µM); 6% in assay [4] (setting [7]); 20% in assay [4] (setting [8]); -20.2% in assay [4] (at 50.0 µM). The growth inhibition was 3% in assay [5] (setting [7]); 7% in assay [5] (setting [8]); -19.2% in assay [5] (at 50.0 µM); -21% in assay [6] (setting [7]); 3% in assay [6] (setting [8]); 31.9% in assay [6] (at 50.0 µM).
As to `O=C1NOCC1N=Cc1cc(Cl)ccc1O` (configuration not stated), the growth inhibition in assay [1] (setting [7]) is 9%; in assay [1] (setting [8]) it was 65%; in assay [1] (at 50.0 µM), 75.8% (active); in assay [2] (setting [7]), 3%; in assay [2] (setting [8]), 30%; in assay [2] (at 50.0 µM), 16.9%. For the same compound, the growth inhibition was -7% in assay [3] (setting [7]); 35% in assay [3] (setting [8]); 26.9% in assay [3] (at 50.0 µM); 0% in assay [4] (setting [7]); 38% in assay [4] (setting [8]); 23.4% in assay [4] (at 50.0 µM). Moreover, the growth inhibition is 6% in assay [5] (setting [7]); 61% in assay [5] (setting [8]); 58.9% in assay [5] (at 50.0 µM); 9% in assay [6] (setting [7]); 78% (active) in assay [6] (setting [8]); 84% (active) in assay [6] (at 50.0 µM).

For the origin of these results see PubChem BioAssay (NCI).
